{"source": "PubChem BioAssay AID504467", "about": "(National Center for Advancing Translational Sciences (NCATS), 2011)", "note": "Hit rate of the full screen: of about 330,000 compounds, about 7,700 (2.3%) were called active. A call without a number means that no potency is given here. Another 26% or so got no clear call; they are omitted. Calls follow the shape of the dose curve; as a rule, active = well fitted inhibition curve with a large enough effect; inconclusive = small, poorly fitted or top-dose-only effect, or effect the other way; inactive = flat fitted curve, though single readings scatter. The sample as a whole holds a higher share of actives than the screen did. Potency is read from the fitted curve at half-maximal effect."}
{"assay": "qHTS screen for small molecules that inhibit ELG1-dependent DNA repair in human embryonic kidney (HEK293T) cells expressing luciferase-tagged ELG1; also: nearly all actives have a fitted effect of over 55% in size", "settings": "HEK293T ELG1-luciferase reporter, luminescence, 16 h, DNA damage induced by 5-fluorouridine; series mostly up to 46.1 µM", "in_short": "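In this reporter screen, reduction of luminescence relative to DMSO vehicle indicated activity. Compounds and 5-fluorouridine were added together to 2,000 cells per well, incubated for 16 hr at 37 °C, then developed with ONE-Glo.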"}
{"smiles": "Cc1ccc(CN2CC(C(=O)NNC(=O)Cn3ccc(C(F)(F)F)n3)CC2=O)cc1", "note": "(stereo not drawn)", "Potency": "inactive"}
{"smiles": "C=CCn1c(SCc2nnc(-c3ccccc3)o2)nnc1C(O)c1ccccc1", "note": "(stereo not drawn)", "Potency": "inactive"}
{"smiles": "COc1ccc(NC(C)=O)cc1NC(=O)CN1CCN(c2ccccn2)CC1", "Potency": "inactive"}
{"smiles": "Nc1nc(NCc2ccccc2)n(-c2ccccc2)n1", "Potency": "inactive"}
{"smiles": "Cc1cc(C)c2[nH]c(=O)c(CN(Cc3ccccc3)C(=S)NCCCN(C)C)cc2c1", "Potency": "inactive"}
{"smiles": "CCn1cc(C(=O)N/N=C(/C)c2ccc(F)cc2)c(=O)c2cc(F)c(N3CCCC3)cc21", "Potency": "inactive"}
{"smiles": "Cc1ccc2nnn(Cc3cccc(C(C)(C)C)c3O)c2c1", "Potency": "inactive"}
{"smiles": "CCn1ccnc1CN(C)C(=O)c1cc(COc2ccc(-n3cncn3)cc2)on1", "Potency": "inactive"}
{"smiles": "COc1ccc(NC(=O)c2sc3nc(C)nc(N4CCN(c5ccccn5)CC4)c3c2C)c(OC)c1", "Potency": "2.31 µM (active)"}
{"smiles": "COc1ccc(OC)c(/C(C)=N\\NC(=O)c2cc3cc(Cl)ccc3n2C)c1", "Potency": "16.4 µM (active)"}
{"smiles": "Cc1cccc(N2CCN(C(C)C(=O)N3CCc4ccccc43)CC2)c1C", "note": "(stereo not drawn)", "Potency": "inactive"}
{"smiles": "COc1cc(CN2CCCN(C)CC2)c([N+](=O)[O-])cc1OC", "Potency": "inactive"}
{"smiles": "CCC(=O)Nc1ccc(C(=O)N2CCN(C(=O)c3ccco3)CC2)cc1", "Potency": "inactive"}
{"smiles": "CCOC(=O)N1CCN(CC(=O)Nc2cc(C)nn2-c2nc3ccccc3s2)CC1", "Potency": "10.3 µM (active)"}
{"smiles": "COc1ccc(CCNc2ncnc3nc[nH]c23)cc1OC", "Potency": "14.6 µM (active)"}
{"smiles": "O=C(/C=C/c1cn(-c2ccccc2)nc1-c1ccc2c(c1)OCCO2)NCCCN1CCOCC1", "Potency": "inactive"}
{"smiles": "CCOC(=O)CNC(=O)CSc1ccc2nnc(-c3cccnc3)n2n1", "Potency": "inactive"}
{"smiles": "Cn1c(=O)c2c(nc(NCCc3ccccc3)n2Cc2ccccc2)n(C)c1=O", "Potency": "23.1 µM (active)"}
{"smiles": "NCCN1CCN2C(=O)CN(C(=O)c3ccccc3)CC12", "note": "(stereo not drawn)", "Potency": "inactive"}
{"smiles": "COc1cc(C(=O)NCC(=O)N2CC=C(c3ccccc3)CC2)cc(OC)c1OC", "Potency": "inactive"}
{"smiles": "COc1ccc2oc(=O)cc(CN3CCOCC3)c2c1", "Potency": "inactive"}
{"smiles": "CCn1c(SCC(=O)Nc2ccccc2F)nc2c(c1=O)SC(C)C2", "note": "(stereo not drawn)", "Potency": "inactive"}
{"smiles": "Cn1c(=O)c2c(nc(N/N=C/c3cccs3)n2Cc2ccc(Br)cc2)n(C)c1=O", "Potency": "20.6 µM (active)"}
{"smiles": "CCN(CC(=O)Nc1ccc(C)c(S(=O)(=O)N(C)C)c1)Cc1ccccc1", "Potency": "inactive"}
{"smiles": "Cc1noc(/C=C/c2ccco2)c1S(=O)(=O)N1CCC(C(=O)Nc2ccc(Cl)cn2)CC1", "Potency": "5.8 µM (active)"}
{"smiles": "CC1CN(S(=O)(=O)c2ccc(C(=O)Nc3sccc3C(N)=O)cc2)CC(C)O1", "note": "(stereo not drawn)", "Potency": "18.4 µM (active)"}
{"smiles": "CC(C)(C)NS(=O)(=O)NC(=O)C1=C(N2CCCC2)COC1=O", "Potency": "inactive"}
{"smiles": "C/C(Cl)=C\\Cn1c(Nc2cccc(C)c2)nc2c1c(=O)n(C)c(=O)n2C", "Potency": "9.2 µM (active)"}
{"smiles": "COc1ccc(CCNC(=O)C2CCCN(Cc3nc(-c4cccc(Cl)c4)oc3C)C2)cc1OC", "note": "(stereo not drawn)", "Potency": "10 µM (active)"}
{"smiles": "CCC(C)[C@H](NC(=O)N1CCn2c1nc1ccccc12)C(=O)NCc1ccc(OC)cc1", "note": "(stereo partly drawn)", "Potency": "inactive"}
{"smiles": "CC(=O)Nc1ccc(S(=O)(=O)NCC(=O)OCC(=O)c2ccc[nH]2)cc1", "Potency": "inactive"}
{"smiles": "CC(C)c1ccc2oc(=O)cc(CN3CCN(Cc4ccccc4)CC3)c2c1", "Potency": "inactive"}
{"smiles": "Oc1ccc(N=Cc2c(O)ccc3ccccc23)cc1", "Potency": "inactive"}
{"smiles": "CN(c1ccccc1)S(=O)(=O)c1cccc(C(=O)NNC(=O)c2ccncc2)c1", "Potency": "inactive"}
{"smiles": "CN(c1ccc(OCC(=O)O)cc1)S(=O)(=O)c1ccc2ccccc2c1", "Potency": "inactive"}
{"smiles": "COc1ccccc1N1CC(C(=O)Nc2nnc(SCC(=O)NCC3CCCO3)s2)CC1=O", "note": "(stereo not drawn)", "Potency": "inactive"}
{"smiles": "Cc1cccc(NC(=O)c2nnn(-c3cccc(C(F)(F)F)c3)c2N)c1", "Potency": "inactive"}
{"smiles": "COC(=O)c1ccc(CN2C(=O)NC(c3ccccc3)(c3ccccc3)C2=O)o1", "Potency": "inactive"}
{"smiles": "Cc1ccc(N(Cc2ccc(C(=O)Nc3ccccc3C(=O)NCc3ccco3)cc2)S(C)(=O)=O)cc1C", "Potency": "4.61 µM (active)"}
{"smiles": "CC[C@@H]1CCCCc2ccccc2[C@@H](C(=O)C[C@H](O)CC(C)=O)OC1=O", "Potency": "inactive"}
{"smiles": "COc1ccc2oc(C)c(NC(C)=O)c2c1", "Potency": "inactive"}
{"smiles": "COCCCNC(=O)CNC(=O)c1nn(-c2ccc(OC)cc2)c(=O)c2ccccc12", "Potency": "inactive"}
{"smiles": "Cc1ccc(S(=O)(=O)N2CCC(C(=O)NCCC3=CCCCC3)CC2)cc1C", "Potency": "inactive"}
{"smiles": "CCC(CO)Oc1cc(NC(=O)c2ccc(Cl)cc2)c2ncn(C(C)C)c2c1", "note": "(stereo not drawn)", "Potency": "inactive"}
{"smiles": "CCc1cc2c(N3CCN(c4nnc(CC)s4)CC3)ncnc2s1", "Potency": "18.4 µM (active)"}
{"smiles": "COc1ccc(CN(C)C(=O)c2cc(-c3ccc(C)cc3C)nc3ccccc23)c(OC)c1OC", "Potency": "8.2 µM (active)"}
{"smiles": "COc1ccc(N(C(=O)c2snc(C(N)=O)c2N)C(C(=O)NC2CCCC2)c2ccc(C)o2)c(OC)c1", "note": "(stereo not drawn)", "Potency": "inactive"}
{"smiles": "CN1CCN(S(=O)(=O)c2ccc(N3CCN(c4ccccc4O)CC3)c([N+](=O)[O-])c2)CC1", "Potency": "inactive"}
{"smiles": "CCOC(=O)C1CCN(Cc2ccc(-c3ccccc3)cc2)CC1", "Potency": "inactive"}
{"smiles": "O=C(c1ccc2nc(N3CCOCC3)sc2c1)N1CCN(c2ccc(Cl)cc2)CC1", "Potency": "inactive"}
{"smiles": "CCCCn1c(N)c(N(CC)C(=O)c2ccc(N(C)S(=O)(=O)c3ccc(C)cc3)cc2)c(=O)[nH]c1=O", "Potency": "inactive"}
{"smiles": "O=C(OCC(=O)N1CCN(c2ccccc2)CC1)c1ccc([N+](=O)[O-])s1", "Potency": "inactive"}
{"smiles": "COCCCNc1nc2c(-c3cccc(C(F)(F)F)c3)nnn2c2ccccc12", "Potency": "inactive"}
{"smiles": "COC(=O)[C@]1(CC(C)C)N[C@H](c2ccc(SC3CCCCC3)cc2)[C@@H]2C(=O)N(C)C(=O)[C@@H]21", "Potency": "inactive"}
{"smiles": "O=S(=O)(Nc1cccc(-n2cnnn2)c1)c1cnc(Cl)c(Cl)c1", "Potency": "inactive"}
{"smiles": "O=C(CCc1nc2sc3c(c2c(=O)[nH]1)CCCC3)NCC(=O)Nc1ccccc1Br", "Potency": "inactive"}
{"smiles": "O=C(Nc1nc2ccc(S(=O)(=O)N3CCCC3)cc2s1)C1CCCO1", "note": "(stereo not drawn)", "Potency": "inactive"}
{"smiles": "CC1CCCC(NC(=O)c2cc(S(=O)(=O)N3CCCCC3)ccc2Cl)C1C", "note": "(stereo not drawn)", "Potency": "inactive"}
{"smiles": "Cc1ccc(S(=O)(=O)Nc2nc3ccccc3s2)cc1[N+](=O)[O-]", "Potency": "inactive"}
{"smiles": "Cc1cc(NC(=O)CSc2nnc(-c3ccco3)n2N)no1", "Potency": "inactive"}
{"smiles": "O=C(CSc1ncnc2sccc12)NC1CCS(=O)(=O)C1", "note": "(stereo not drawn)", "Potency": "inactive"}
{"smiles": "O=C(CCNC(=O)c1ccc(Br)cc1)NCC(c1ccco1)N1CCCCC1", "note": "(stereo not drawn)", "Potency": "inactive"}
{"smiles": "CCn1cc(C(=O)NCC2COc3ccccc3O2)c2cc(OC)c(OC)cc2c1=O", "note": "(stereo not drawn)", "Potency": "14.6 µM (active)"}
{"smiles": "CC1(C(=O)N/N=C/c2cc3c(cc2Br)OCO3)CC1(Br)Br", "note": "(stereo not drawn)", "Potency": "inactive"}
{"smiles": "CC(Nc1nc(C(F)(F)F)nc2ccccc12)c1cccs1", "note": "(stereo not drawn)", "Potency": "inactive"}
{"smiles": "Cc1ccc(OCCC(=O)OCC(=O)N2c3ccccc3NC(=O)C2(C)C)cc1", "Potency": "inactive"}
{"smiles": "NC(=O)COC(=O)/C=C/c1ccc2ccccc2n1", "Potency": "inactive"}
{"smiles": "CCN(CC)C(=O)[C@H]1CC(CC(=O)NCc2ccco2)C(=O)N2CCc3c([nH]c4ccccc34)[C@]12C", "note": "(stereo partly drawn)", "Potency": "inactive"}
{"smiles": "CCOc1cccc(/C=N/NC(=S)NCCN2CCOCC2)c1O", "Potency": "13 µM (active)"}
{"smiles": "CCOc1ccc(CCNC(=O)COC(=O)c2ccc(F)c(S(=O)(=O)N3CCOCC3)c2)cc1OCC", "Potency": "inactive"}
{"smiles": "CCCCN(C(=O)c1ccc2ccccc2c1)c1c(N)n(CCCC)c(=O)[nH]c1=O", "Potency": "inactive"}
{"smiles": "O=C(N[C@H]1C/C=C\\C(c2cccc(F)c2)N(Cc2ccccc2)C(=O)C1)OCC1c2ccccc2-c2ccccc21", "note": "(stereo partly drawn)", "Potency": "inactive"}
{"smiles": "O=c1oc2ccc(C#CC3(O)CCCCC3)cc2cc1-n1cc(-c2ccsc2)nn1", "Potency": "inactive"}
{"smiles": "CCOC(=O)C1CCN(c2ncnc3c2oc2ccc(Br)cc23)CC1", "Potency": "inactive"}
{"smiles": "CCc1nc(Nc2ccc3nccnc3c2)c2oc3ccccc3c2n1", "Potency": "2.59 µM (active)"}
{"smiles": "COc1ccc(NC(=O)N2CCCC(c3nc(-c4ccc(F)cc4)no3)C2)cc1", "note": "(stereo not drawn)", "Potency": "inactive"}
{"smiles": "O=C(Nc1cccc(C(=O)NC2CC2)c1)c1ccc(F)c(S(=O)(=O)N2CCOCC2)c1", "Potency": "inactive"}
{"smiles": "Cc1cccn2c(=O)c(/C=C3\\SC(=S)N(CC(C)C)C3=O)c(NCCCOC(C)C)nc12", "Potency": "inactive"}
{"smiles": "CCN(C[C@H]1N[C@@](CC)(C(=O)OC)[C@H]2C(=O)N(C)C(=O)[C@@H]12)C(=O)Nc1ccc(F)cc1", "Potency": "inactive"}
{"smiles": "O=c1oc2ccccc2c(NC2CCCCC2)c1NS(=O)(=O)c1ccc(Cl)cc1", "Potency": "inactive"}
{"smiles": "CC(C)[C@H](NC(=O)N1c2ccccc2NC(=O)[C@@H]1C(C)C)C(=O)N[C@H](C(=O)O)c1ccccc1", "Potency": "inactive"}
{"smiles": "CCCC(=O)Nc1nnc(-c2ccccc2)o1", "Potency": "inactive"}
{"smiles": "Cc1nc2ccccc2c2oc(C(=O)NCCCN3CCC(C)CC3)cc12", "Potency": "inactive"}
{"smiles": "COc1ccc(CNC(=O)COC(=O)C(CCSC)N2C(=O)c3ccccc3C2=O)cc1", "note": "(stereo not drawn)", "Potency": "inactive"}
{"smiles": "Cc1nc2ccccc2c(=O)n1-c1ccc(F)c(NC(=O)c2cccs2)c1", "Potency": "inactive"}
{"smiles": "O=C1COc2ccc(C(=O)COC(=O)c3cccnc3Cl)cc2N1", "Potency": "inactive"}
{"smiles": "O=C(CSc1nc2[nH]ncc2c(=O)n1-c1ccccc1)N1CCCc2ccccc21", "Potency": "inactive"}
{"smiles": "COc1ccc2oc(=O)cc(-c3cc4ccccc4o3)c2c1", "Potency": "inactive"}
{"smiles": "COc1ccccc1C(=O)OCC(=O)Nc1cccc(S(=O)(=O)NC2=NCCCCC2)c1", "Potency": "inactive"}
{"smiles": "Nc1ncnc2c1ncn2[C@@H]1O[C@H](CNS(=O)(=O)c2ccc(-c3ccno3)s2)[C@@H](O)[C@H]1O", "Potency": "inactive"}
{"smiles": "CCC1(CC)NC(=O)N(CC(=O)OCC(=O)c2cc(C)c(C)cc2C)C1=O", "Potency": "inactive"}
{"smiles": "Cc1cccc(Nc2ccccc2C(=O)NCc2ccco2)c1C", "Potency": "inactive"}
{"smiles": "C=CC[C@@H](CC(=O)N[C@@H](CO)Cc1ccccc1)C(=O)NCCOC(=O)[C@@H](CC=C)CC(=O)OC(C)(C)C", "Potency": "inactive"}
{"smiles": "CC(/C=C/c1ccco1)=N/NC(=O)C1COc2ccccc2O1", "note": "(stereo not drawn)", "Potency": "inactive"}
{"smiles": "CCc1ccc(OCC(=O)N(Cc2ccccc2)C2CCS(=O)(=O)C2)cc1", "note": "(stereo not drawn)", "Potency": "inactive"}
{"smiles": "O=C(COC(=O)c1ccc([N+](=O)[O-])o1)NC12CC3CC(CC(C3)C1)C2", "Potency": "inactive"}
{"smiles": "COc1cc(/C=N/NC(=O)c2cccnc2)ccc1OC(=O)c1cccc(Br)c1", "Potency": "inactive"}
{"smiles": "Cn1nc(-c2ccc(Cl)cc2)c2cc(C(=O)NCc3ccco3)sc21", "Potency": "25.9 µM (active)"}
